# Measured values taken from ChEMBL document CHEMBL3988442, “University of Dundee, Small-Polar-MMV Screening Library” (2021).
# The campaign covered roughly 67,000 compounds. About 300 (0.45%) showed an effect of 50% or more. Many of the other results were omitted from the sample, so strong results are more common in it than they were.
# Target: Polyketide synthase Pks13 (Mycobacterium tuberculosis (strain ATCC 25618 / H37Rv)) (UniProt I6X8D2)
# Assay: Mycobacterium tuberculosis Polyketide synthase 13 Thioesterase (PKS13)
# Type: functional
# Parameters: scale not given: in the data most compounds retested in dose-response had high values
# Conditions: 30 µM
# Polyketide synthase Pks13 (Mycobacterium tuberculosis (strain ATCC 25618 / H37Rv)), sequence (I6X8D2 whole entry): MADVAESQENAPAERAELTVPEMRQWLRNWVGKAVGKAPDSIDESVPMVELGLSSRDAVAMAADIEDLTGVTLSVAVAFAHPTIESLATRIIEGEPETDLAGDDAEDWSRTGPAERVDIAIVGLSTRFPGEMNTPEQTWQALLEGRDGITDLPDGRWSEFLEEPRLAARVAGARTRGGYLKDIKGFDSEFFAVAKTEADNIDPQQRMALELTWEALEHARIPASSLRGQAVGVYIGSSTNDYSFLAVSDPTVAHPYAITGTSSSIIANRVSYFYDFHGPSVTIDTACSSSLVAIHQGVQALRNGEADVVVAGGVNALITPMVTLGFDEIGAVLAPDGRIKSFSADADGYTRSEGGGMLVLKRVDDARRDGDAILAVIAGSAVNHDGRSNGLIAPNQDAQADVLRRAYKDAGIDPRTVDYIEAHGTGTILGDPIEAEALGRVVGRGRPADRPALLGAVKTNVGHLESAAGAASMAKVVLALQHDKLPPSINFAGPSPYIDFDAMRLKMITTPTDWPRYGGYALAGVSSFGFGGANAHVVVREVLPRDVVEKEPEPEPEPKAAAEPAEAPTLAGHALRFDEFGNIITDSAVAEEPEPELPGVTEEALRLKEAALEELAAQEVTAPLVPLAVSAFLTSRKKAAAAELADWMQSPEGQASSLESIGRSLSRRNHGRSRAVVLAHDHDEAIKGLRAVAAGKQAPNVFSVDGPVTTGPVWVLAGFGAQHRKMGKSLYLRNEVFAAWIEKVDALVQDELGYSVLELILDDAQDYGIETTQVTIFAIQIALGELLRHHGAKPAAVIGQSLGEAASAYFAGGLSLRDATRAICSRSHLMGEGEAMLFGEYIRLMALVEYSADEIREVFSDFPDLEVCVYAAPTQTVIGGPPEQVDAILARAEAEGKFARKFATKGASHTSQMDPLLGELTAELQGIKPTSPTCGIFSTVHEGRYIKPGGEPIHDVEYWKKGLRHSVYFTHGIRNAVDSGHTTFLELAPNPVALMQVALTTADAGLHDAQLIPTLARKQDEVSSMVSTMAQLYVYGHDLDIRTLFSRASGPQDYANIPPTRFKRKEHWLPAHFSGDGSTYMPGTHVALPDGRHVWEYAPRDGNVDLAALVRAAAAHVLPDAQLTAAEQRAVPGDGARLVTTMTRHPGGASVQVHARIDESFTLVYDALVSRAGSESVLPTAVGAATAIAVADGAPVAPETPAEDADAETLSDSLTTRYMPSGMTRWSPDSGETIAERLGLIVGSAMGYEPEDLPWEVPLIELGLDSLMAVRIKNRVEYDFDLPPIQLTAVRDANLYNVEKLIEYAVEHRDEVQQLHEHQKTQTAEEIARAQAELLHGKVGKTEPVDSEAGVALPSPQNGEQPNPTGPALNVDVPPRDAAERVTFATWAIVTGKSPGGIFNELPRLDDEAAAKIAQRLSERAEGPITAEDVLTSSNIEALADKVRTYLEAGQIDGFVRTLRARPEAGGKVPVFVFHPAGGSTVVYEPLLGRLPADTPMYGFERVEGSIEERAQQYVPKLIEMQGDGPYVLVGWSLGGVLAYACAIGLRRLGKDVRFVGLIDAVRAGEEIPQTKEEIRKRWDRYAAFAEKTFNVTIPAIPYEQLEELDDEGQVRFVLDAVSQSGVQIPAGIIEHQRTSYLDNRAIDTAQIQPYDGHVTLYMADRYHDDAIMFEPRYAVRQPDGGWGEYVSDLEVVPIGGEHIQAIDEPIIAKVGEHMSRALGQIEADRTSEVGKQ
row,Structure (SMILES),Percent Effect
1,O=C(C1CC1)N1CCc2ccccc2C12CCNCC2,61.6%
2,O=C(N[C@H]1CN(Cc2cccs2)[C@@H]2CCCO[C@H]12)c1cccnc1,-28.5%
3,O=C(NC1CC1)[C@@H]1CCO[C@@H]2CCN(C3CCOCC3)C[C@@H]21,-12.6%
4,Cc1ccc(-c2cc(C(=O)NCCCc3csc(N)n3)[nH]n2)s1,57.8%
5,Cn1nc(C2CCCN(Cc3ccccc3)C2)c2nccnc21 (stereo not given),3.08%
6,CC1(C)OCC(CNC(=O)c2cnn(-c3ccc(Cl)cc3)c2N)O1 (stereo not given),-15.3%
7,CC(=O)N1CCCN(C(=O)NCc2ccc(-c3ccn[nH]3)cc2)CC1,-4.03%
8,Cc1cccc(COc2ccc(NC(=O)C(C)NC(N)=O)c(C)c2)c1 (stereo not given),53%
9,CC(C)c1nccc([C@@H]2C[C@@H]3CCN(Cc4ccco4)C[C@H]3O2)n1,-17.2%
10,Cn1cccc1C(=O)N1C[C@H]2CC[C@@H]1CN(Cc1cscn1)C2,-21.5%
11,Cc1csc([C@H]2C[C@@H]3CCN(Cc4cc(C)on4)C[C@H]3O2)n1,-10.9%
12,Cc1noc(C)c1CN1C(=O)[C@H]2CC[C@@H]1CN(Cc1cscn1)C2,7.07%
13,NC(=O)C1CCN(c2cncc(-n3cccn3)n2)CC1,9.01%
14,O=C(Cc1ccsc1)N1C[C@@H]2OCCN(CC3CCCO3)[C@@H]2C1 (stereo not given in full),-0.843%
15,O=C(c1ccco1)N1C[C@H]2CN(Cc3cccc(F)c3)C(=O)[C@H]2C1,-4.13%
16,CC(O)CN1CCC(CNCc2c[nH]nc2C(C)(C)C)CC1 (stereo not given),110%
17,CCCN1CCN(C(=O)c2cnccn2)[C@H]2CS(=O)(=O)C[C@H]21,-4.16%
18,CCN(Cc1nc2c(cnn2C)c(=O)[nH]1)c1cccc(F)c1,-8.73%
19,CCOC(=O)[C@@H]1[C@@H](c2ccccc2)CN2CCN(C(=O)N(C)C)C[C@H]12,-2.04%
20,CC(C)(C)c1nc(CN2CCc3onc(-c4cccc(F)c4)c3C2)no1,-16.5%
21,CN(C)C(=O)CO[C@@H]1CC[C@H]2[C@H]1OCCN2c1ncc(F)cn1,-1.97%
22,CCOC(=O)[C@@H]1[C@@H](c2ccccc2)CN2CCN(C(C)=O)C[C@H]12,0.569%

row,Structure (SMILES),Percent Effect
1,Cn1cc(-c2ccnc(NCC3CCN(Cc4ccccc4)C3)n2)cn1 (stereo not given),60.9%
2,O=S1(=O)C[C@@H]2[C@H](C1)N(Cc1ncc[nH]1)CCN2Cc1cccnc1,-6.48%
3,CNC(=O)CNC1CC2(CCN(c3ncccn3)CC2)c2ccccc21 (stereo not given),61.9%
4,CCC1(CC)Cc2ccccc2-c2nc(CN(C)C)nc(O)c21,-41.1%
5,CN1CCc2c(sc3c2C(=O)NC(/C=C/c2ccccc2)N3)C1 (stereo not given),33.3%
6,CCN1CCC(N[C@@H]2CC[C@@H]2NC(=O)Cc2csc(C)n2)CC1,64.6%
7,CNC(=O)CC1CC2(CCN(c3ncccn3)CC2)c2ccccc21 (stereo not given),-25.9%
8,O=C1[C@H]2CN(c3ncccn3)C[C@H]2CN1CCN1CCCC1,-2.18%
9,COCCN1C[C@H]2[C@@H](C1)N(C(=O)CCc1ccccc1)CC[C@H]2OC,-5.76%
10,Cn1cc(NC(=O)c2ccccn2)cc(Cl)c1=O,-33.4%
11,O=C1CC(c2ccc(O)cc2)c2sc(C(=O)O)c(-c3ccccc3)c2N1 (stereo not given),-18.2%
12,Cc1ccc(-c2cc(C(=O)NCCCc3csc(N)n3)[nH]n2)o1,-10.8%
13,CC(NC(=O)Nc1cccnc1N1CCCC1)c1nncn1C (stereo not given),56%
14,COC(=O)CNC(=O)c1cn(-c2ccccn2)c(=O)c2ccccc12,41.4%
15,Cc1cnn(CC2CCCN2Cc2cc(=O)n3cccc(C)c3n2)c1 (stereo not given),-5.2%
16,c1cnc(N2CCC3(CCCN(CC4CCCCC4)C3)C2)cn1 (stereo not given),66.6%
17,Cc1cccc2cc(CNCCCN3CCOCC3)c(=O)[nH]c12,-21.5%
18,Cn1cncc1-c1nnc([C@H]2CCN(Cc3ncc[nH]3)C2)o1,61%
19,CCc1nnc(Nc2cccc(C3CCN(C(=O)CO)CC3)n2)s1,4.46%
20,COCCNC(=O)[C@@]12CCO[C@@H]1CCN(Cc1cc(C)on1)C2,-12.3%
21,Cc1n[nH]c(C)c1CCC(=O)NCC1(O)CCN(c2ccccn2)C1 (stereo not given),61.1%
22,CNC(=O)c1cc2c(nc1NCC1CC1)CCN(CC1CC1)CC2,42.7%

row,Structure (SMILES),Percent Effect
1,Cn1cc(CN2C[C@@H]3COC[C@]3(CNC(=O)c3ccsc3)C2)cn1,-27.4%
2,CNc1ncc(CN(C)C(=O)c2cccc(-n3cnnc3)c2)cn1,-1.45%
3,CN(Cc1cncnc1)[C@@H]1CN(C(=O)C2CC2)[C@@H]2CCCO[C@H]12,-10.1%
4,CCC(Cn1ccc2[nH]c(=O)c(C#N)cc2c1=O)OC (stereo not given),-9.98%
5,CCNC(=O)CCC(=O)N1CCC(Oc2cc(C)ccc2C)CC1,-5.09%
6,C[C@H]1C[C@@H]2CCN(C(=O)c3cccn3C)C[C@H]2O1,-23.4%
7,O=C(Nc1nc2c(s1)CN(S(=O)(=O)C1CC1)CC2)c1cccc(Cl)c1,75.5%
8,CC(C)Nc1nc2c(cc1C(=O)NCC1CC1)CCNCC2,51.7%
9,CC(=O)N1CCCN(C(=O)NC(C)c2csc3ccccc23)CC1 (stereo not given),-15.4%
10,CCC[C@H]1CN(S(C)(=O)=O)C[C@@H]1NC(=O)COC(C)C,-31%
11,Cc1cnn(CC2CCCN2Cc2cc(=O)n3ccccc3n2)c1 (stereo not given),2.94%
12,O=C(c1ccsc1)N1CCN2C[C@H](OCc3ccccn3)C[C@H]2C1,-2.94%
13,Cc1cccc(CO[C@@H]2CC[C@H]3[C@H]2OCCN3Cc2nccs2)n1,-27.1%
14,CN1CCN(C(=O)[C@H]2C[C@@H]3CN(c4ncc(F)cn4)C[C@@H]3N2C)CC1,-4.39%
15,c1ccc(O[C@@H]2CN(Cc3nccs3)[C@@H]3CCCO[C@@H]32)nc1,-21.3%
16,O=C1CO[C@H]2CN(Cc3ccccc3Br)C[C@@H]2N1,5.27%
17,CN1C(=O)C[C@@H]2[C@@H]1CCN2C(=O)c1ccc[nH]1,-5.06%
18,CC(C)OCc1ncn2c1CN(Cc1cccs1)CCC2,-19.5%
19,COCc1noc(-c2ccc(N(C)Cc3ccc(C)o3)nc2)n1,69.6%
20,COCCN1CCO[C@@H]2CN(Cc3ccc(C)s3)C[C@@H]2C1,-27.7%
21,Cc1cccc(CN2CC[C@H]3OCC[C@@]3(C(=O)N3CCCO3)C2)n1,8.33%
22,O=C(Cc1cccc(F)c1)N1CCc2ncnc(NC3CCC3)c2CC1,-11.9%

row,Structure (SMILES),Percent Effect
1,Cc1cnn(CC2CN(Cc3nnc(C(C)C)o3)CCO2)c1 (stereo not given),-12.6%
2,CCc1ccc(NC(=O)N2C[C@H]3C[C@H](C(=O)N4CCCC4)[C@@H](C2)O3)cc1,-33.7%
3,COc1ccc(CCNC(=O)C(C)Nc2cccc(C)c2C)cc1 (stereo not given),10.4%
4,CC(C)NC(=O)NC(C)c1nc(-c2ccccc2)cs1 (stereo not given),0.666%
5,COCCN1C(=O)[C@H]2CC[C@@H]1CN(c1ncccn1)C2,1.06%
6,CO[C@@H]1CC[C@@H](N(C)C(=O)c2cn3cc(C)ccc3n2)[C@H]1O,-0.591%
7,Cc1nc([C@H]2C[C@@H]3CCN(Cc4scnc4C)C[C@H]3O2)no1,-27.4%
8,CNC(=O)CN1CCO[C@H]2CN(C(=O)C3CC3)C[C@H]21,-29%
9,Cc1ccc2cc(CNCCCN3CCOCC3)c(=O)[nH]c2c1C,62.3%
10,Cc1ncc(C(=O)OCC2CCN(c3ccccc3)C2)s1 (stereo not given),39.2%
11,CC(C)c1nc2n(n1)CC(NCc1ncc(-c3ccccc3)o1)CC2 (stereo not given),-14.9%
12,CCOc1ccc(NS(=O)(=O)c2cc(C)c(C(=O)O)s2)c(C)c1,-32.6%
13,COC(=O)c1cc(NC2CCN(CC(F)(F)F)C2=O)ccc1C (stereo not given),9.8%
14,CC(C)C(C)N1Cc2cccc(NCC(=O)N(C)C)c2C1 (stereo not given),-6.55%
15,N#Cc1cc(C#N)c(SCC(=O)NCc2ccc(F)cc2)nc1N,-6.72%
16,Cc1nn(C)cc1-c1ccnc(N(C)Cc2cnn(C)c2)n1,-7.71%
17,c1ccc(-c2cc(CN3C[C@@H]4CC[C@H](C3)N(CC3CCC3)C4)on2)cc1,-48.3%
18,CCc1ccc(CN2CC[C@@H]3CN(S(C)(=O)=O)CCO[C@@H]3C2)o1,-6.54%
19,Cc1ccnc(OC[C@]23COC[C@H]2CN(C(=O)c2ncccn2)C3)n1,64%
20,O=C(NC1CC1)[C@@H]1CCO[C@@H]2CCN(C3CCOCC3)C[C@H]21,-9.37%
21,CN(C)C[C@H]1OC[C@@H]2CN(C(=O)NCc3cccnc3)CC[C@@H]21,1.8%
22,CC(=O)N1CCCC1c1ccc(Br)cn1 (stereo not given),61.5%

row,Structure (SMILES),Percent Effect
1,Cn1c(NCC(=O)N2CCCC2)c(C#N)c(=O)n(C)c1=O,51.5%
2,CS(=O)(=O)N[C@@H]1CN(Cc2ccccc2)C[C@@H]2CCCO[C@@H]21,-27.1%
3,COc1ccccc1-n1c(C)cc(CNC(=O)NC(C)C)c1C,0.233%
4,COc1ccc(-c2ccnc3nc(N4CCCC4)[nH]c(=O)c23)cc1OC,-15.2%
5,COc1cc(/C=C/c2ncc(C(=O)O)s2)cc(Cl)c1OC,16.6%
6,COC(=O)NCC(=O)NCC(C)(C)c1cccc(C(F)(F)F)c1,-4.12%
7,O=C(c1ccccc1)C1CCN(c2cncc(-n3cccn3)n2)CC1,75.5%
8,Nc1nc2c(c(=O)[nH]1)CCN(C(=O)c1cccc3nccnc13)C2,2.77%
9,O=C1CCCN1Cc1ncn2c1CN(C(=O)NC1CCCCC1)CCC2,29%
10,FC(F)(F)c1cc(C2CCN(c3cnccn3)CC2)n2ccnc2n1,18.1%
11,COCC(=O)N1CC[C@@H]2O[C@H](COCc3ccncc3)CC[C@@H]21,-12.9%
12,CCOC(=O)CNC(=O)NCc1cc(C)n(-c2ccc(OC)cc2)c1C,10.9%
13,CCCN1C[C@H]2CC[C@@H]1CN(C(=O)Cc1c(C)nc(CC)[nH]c1=O)C2,-18.4%
14,CCCOc1cccc(NS(=O)(=O)c2cc(C(=O)O)cs2)c1,40.8%
15,Cc1nc(CN(C)C(=O)NC(C)c2ccc3c(c2)OCCO3)cs1 (stereo not given),58%
16,Cc1ccc(C)c(-n2ncc(C(=O)NCC3COC(C)(C)O3)c2N)c1 (stereo not given),66.6%
17,CC(=O)N1C[C@@H](c2ccsc2)[C@@H]2CN(Cc3ccccc3C)CC[C@@H]21,-7.95%
18,c1cnc(N2CCO[C@H]3CN(CC4CCOC4)C[C@H]32)cn1 (stereo not given in full),-2.77%
19,O=C(Nc1cccnc1)[C@H]1COC[C@H]2CN(C3CCCC3)C[C@H]21,-10.2%
20,CC(=O)N1CCC(c2cc(C(F)(F)F)n3ccnc3n2)CC1,41.8%
21,Cc1cc(C(=O)N2CC[C@H]3[C@H](C[C@@H](CN4CCCC4)N3C)C2)c(C)o1,-16.7%
22,COCCN1CCc2cc(C(=O)NCC3CC3)c(NC(C)C)nc2CC1,68.2%
